Sampled rows, rich in hits. Any-hit rate of the full collection: about 11%.
USP30 block: human USP30 deubiquitinase inhibition | purified USP30, Ub-rhodamine cleavage fluorescence | AID 1645860 | Q70CQ3 | inhibition, % at 25 µM | 47,000 tested, 5.3% active
USP28 block: inhibitors of human USP28 deubiquitinase; Q96RU2; purified USP28, Ub-rhodamine cleavage fluorescence, 30 min; inhibition, % at 25 µM; 47,000 tested, 3% active
USP17 block: human USP17-like deubiquitinase inhibition | purified USP17, Ub-rhodamine cleavage fluorescence, 3 h | inhibition, % at 50 µM | AID 1645855 | 47,000 tested, 6.5% active | A8MUK1
Target sequence (A8MUK1 whole entry, looked up): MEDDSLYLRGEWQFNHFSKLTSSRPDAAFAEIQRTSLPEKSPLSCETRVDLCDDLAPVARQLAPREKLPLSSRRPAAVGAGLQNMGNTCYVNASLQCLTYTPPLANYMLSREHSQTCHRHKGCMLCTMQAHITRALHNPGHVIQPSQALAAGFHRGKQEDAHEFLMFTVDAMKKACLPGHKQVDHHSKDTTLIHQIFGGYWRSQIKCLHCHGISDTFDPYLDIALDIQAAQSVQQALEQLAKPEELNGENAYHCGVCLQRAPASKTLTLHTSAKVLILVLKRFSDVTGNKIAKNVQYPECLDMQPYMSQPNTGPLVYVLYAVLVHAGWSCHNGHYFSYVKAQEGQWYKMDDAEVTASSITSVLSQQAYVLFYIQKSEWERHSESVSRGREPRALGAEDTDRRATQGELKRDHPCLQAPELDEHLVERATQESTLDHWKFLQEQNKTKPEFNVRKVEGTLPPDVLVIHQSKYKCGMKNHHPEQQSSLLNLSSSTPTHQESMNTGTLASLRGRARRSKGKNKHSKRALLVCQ
An asterisk follows results filed as active; i = inactive; / = no result given. Rule as the data show it: active = inhibition above about 30%; inactive = the rest.

SMILES	USP30 block	USP28 block	USP17 block
O=C(NCc1ccccc1)c1cc2occc2c(Nc2ccc(F)cc2)n1	-17	-7	1
CCc1nc(-c2ccc(C)c(S(=O)(=O)NCC(C)c3ccccc3)c2)no1 (configuration not stated)	8	6	-2
CS(=O)(=O)c1ccc(NCCCN2CCOCC2)cc1	19	8	3
CN1CC(=O)N(C2CCNC2)Cc2c1ncnc2N1CCCCC1 (configuration not stated)	-46	-14	-28
Cc1ccc(Cn2nnc3c(=O)[nH]c(C4CCN(C(=O)C5CCC5)CC4)nc32)cc1	16	-2	0
Cc1ccc(C2C3=C(CC(c4ccc(Cl)cc4)CC3=O)Nc3ccccc3N2C(=O)c2ccccc2)cc1 (configuration not stated)	36*	15	28
O=C(NCc1nc2ccccc2[nH]1)c1cccc(S(=O)(=O)N2CCc3ccccc32)c1	59*	29	31*
COc1ccccc1CNCC(O)(c1ccccc1)c1ccc(F)cc1 (configuration not stated)	36*	20	8
COc1ccc(-c2nnc(SC(C(=O)c3ccccc3)c3ccccc3)o2)cc1 (configuration not stated)	-12	10	29
Cc1nn(-c2ccc(Cl)cc2)c2[nH]c(=O)c(CNCC3CCCO3)cc12 (configuration not stated)	i	-264	-90
O=C(NCc1ccncc1)c1nn(-c2ccc(F)cc2)c2c1CCCC2	22	8	11
Cc1cc(-c2cncnc2C2CCN(C(=O)c3sc(C)nc3C)CC2)on1	3	-9	-4
COC(=O)c1ccc(O)c(O)c1	17	0	-39
COc1ccccc1C(=O)Nc1ccc(C)c(N2CCCC2=O)c1	6	-7	11
COc1cc2c(=O)n(Cc3ccccc3)c(=O)n(CC(=O)N3CCC(C)CC3)c2cc1OC	0	-4	10
O=C(Nc1ccc(F)cc1)N1CCC2(CC1)COCCN(Cc1ccncc1)C2	-9	0	-1
C=C(CCC=C(C)C)[C@H]1CC[C@]2(C)[C@@H]1CC[C@@H]1[C@@]3(C)CCC(=O)C(C)(C)[C@@H]3CC[C@]12C	31*	16	40*
CC1CCN(CCCNC(=O)c2cccc(N3CCCC3=O)c2)CC1	-10	-14	0
O=c1c2c(-c3ccccc3)csc2ncn1Cc1ccc2c(c1)OCO2	17	40*	6
COC(=O)c1ccc(CSc2nnc(CNC(=O)COc3ccc(Cl)cc3)o2)o1	-10	-7	-15
CCOc1ccc(NC(=O)CSCC(=O)Nc2cccc(C)c2)cc1	-5	1	0
Cc1cccc(OCC(=O)NCc2cc(-c3ccccc3F)on2)c1	42*	18	42*
COc1ccc(N=c2oc3cc(O)ccc3cc2C(=O)NCC2CCCO2)cc1OC (configuration not stated)	-75	-9	-47
O=C(Nc1cccc(C(F)(F)F)c1)c1nn(C2CCS(=O)(=O)C2)c2c1CCCC2 (configuration not stated)	31*	1	10
O=C(c1ccc(O)cc1)N1C[C@@H]2CCN(c3ncccn3)C[C@@H]2C1	-12	-7	-14
SMILES	USP30 block	USP28 block	USP17 block
O=C(CCCCCn1c(=O)c2sccc2n(CC(=O)c2ccc(F)cc2)c1=O)NCc1ccccc1Cl	39*	16	19
O=C(CSc1ncnc2c1oc1ccccc12)Nc1cc(Cl)ccc1Cl	-5	-4	-2
CC(C)n1cnc(C2CN(C)c3ccc(C(=O)N4CCCCC4)cc32)n1 (configuration not stated)	-2	6	1
CC(C)n1nccc1-c1cncc(CC2CCN(S(C)(=O)=O)CC2)n1	-12	0	-2
CCCOc1c(Br)cc(C(=O)Nc2ccccc2OC)cc1OC	10	11	16
COc1cccc2c(C(C(=O)O)N3CCN(c4ccc(C(F)(F)F)cn4)CC3)c[nH]c12 (configuration not stated)	-28	-7	-4
O=C(Cn1cc(S(=O)(=O)N2CCCCCC2)ccc1=O)Nc1ccccc1	-13	-9	36*
N#Cc1cccc(S(=O)(=O)NC2CCN(c3ccc(F)cc3)C2=O)c1 (configuration not stated)	16	10	0
O=C(Cc1cc(-c2ccc(F)cc2)on1)Nc1ccccc1C(F)(F)F	-54	-19	39*
Cc1ccc(NC(=O)N2CCC(CC(=O)N3CCCCC3)CC2)cc1C	15	10	7
Cc1ccc(C(=O)NCCC(c2ccccc2)c2ccccc2)o1	20	31*	26
O=C(c1cc2c(s1)CN(C1CC1)C2)N1CCN(c2ccccn2)CC1	5	2	40*
Cc1cc(N)n(-c2nc3ccccc3s2)n1	41*	17	36*
Cc1ccccc1NC(=O)C1(NC(=O)c2ccccc2O)CCCCC1	5	2	11
O=C(Nc1nc(C(=O)N2CCN(c3ccccc3F)CC2)co1)c1ccccc1	-8	4	-4
O=[N+]([O-])c1ncn(-c2nc(-c3ccc(F)cc3)cc(C(F)(F)F)n2)n1	17	4	3
c1ccc(CNCc2cccn2-c2nnc(N3CCOCC3)s2)cc1	-34	-13	25
Cc1ncnc2nc[nH]c12	9	5	2
CN1CCN(Cc2nc(-c3ccc(N4CCCCC4)nc3)no2)CC1	33*	10	-2
COc1ccc(CC(=O)OCC(=O)N2c3ccccc3NC(=O)C2(C)C)cc1	-12	13	34*
O=C(Oc1coc(CSc2ncccn2)cc1=O)c1ccccc1C(F)(F)F	-11	-2	-2
CC(C)NC(=O)Cn1ccn2nc(-c3ccc(Cl)cc3)cc2c1=O	47*	18	82*
Cc1ccc(-n2nc(C(=O)Nc3cccnc3)c3ncn(C)c(=O)c32)cc1	17	16	27
COc1ccc(C(O)c2ncc(-c3cccc4ccccc34)[nH]2)cc1 (configuration not stated)	-35	-7	-23
CC(=O)c1ccc(N2CCN(C(=O)Cn3c(=O)[nH]c4ccccc4c3=O)CC2)cc1	/	/	42*
SMILES	USP30 block	USP28 block	USP17 block
O=C(Nc1ccc(N2CCN(c3ccccc3)C2=O)nc1)C1CCCC1	0	-2	2
CCN(CC)C(=O)Cn1cc(C(=O)C(=O)NCc2ccccc2Cl)c2ccccc21	45*	17	5
Cc1ccc(N(CC(=O)NCc2ccncc2)S(=O)(=O)c2ccccc2)c(C)c1	10	8	1
O=C(COC(=O)C1CCCCC1)Nc1ccc(Oc2ccccc2)cc1	28	11	31*
Cc1ccc(Cn2nnc3c(=O)[nH]c(C4CCN(S(=O)(=O)c5ccc(S(=O)(=O)NC6CC6)cc5)CC4)nc32)cc1	43*	22	19
COc1cccc2c1C(=O)c1ccc3c(c1C2=O)C(=O)C[C@@H](C)[C@@H]3O	-8	10	45*
